Screens as filed in PubChem BioAssay.
Rows were chosen to be rich in hits. Some 19% of all compounds tested hit in one or more screens of this group.
uPA generation: blocks generation of uPA at the cell surface. hit rate 0.31% among 330,000. AID 540303. cell surface uPA generation assay, qHTS. Potency, µM (top dose mostly 38.3 µM), usual class: inhibitors; active = well fitted inhibition curve with a large enough effect; inconclusive = small, poorly fitted or top-dose-only effect; inactive = no such curve, though single readings can be large or run the other way; tested in mouse RAW 264.7 cells; also: nearly all actives have a fitted effect of over 55% in size
HT1080-NT tox: kills 2HG-producing HT-1080-NT fibrosarcoma cells; hit rate 1.6% among 360,000; HT-1080-NT fibrosarcoma viability, CellTiter-Glo ATP luminescence, 48 h; Potency, µM (doses to about 46.1 µM), hits mostly cytotoxic;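 also: NT is the 2HG producing partner of a matched IDH1 knockdown line; nearly all actives have a fitted effect of over 55% in size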
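Viability by CellTiter-Glo luminescence after 48 h compound exposure at 37C of HT-1080-NT cells (750/well, RPMI, 5% FBS). % activity scaled between DMSO wells and medium-only wells, then curve-fitted and categorized by curve class.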
TDP1 cell noCPT: qHTS for Inhibitors of human tyrosyl-DNA phosphodiesterase 1 (TDP1): qHTS in cells in absence of CPT | hit rate 15% among 420,000 | DT40 Tdp1-/- hTDP1 cells, no CPT, ATP luminescence, 48 h | AID 686978, 2013 | Potency, µM (titrated, usually from 46.2 µM), hits mostly inhibitors; also: nearly all actives have a fitted effect of over 55% in size
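Chicken DT40 Tdp1-/- cells complemented with human TDP1, screened without camptothecin (DMSO vehicle only), 400 cells/well. Compounds pin-transferred, cells incubated at 37 °C for at least 48 hr. Growth read as ATP-dependent luminescence (CellTiter-Glo, 30 min at RT).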
HT1080 IDH1KD tx: kills HT-1080 cells with IDH1 knockdown | HT-1080 IDH1 knockdown viability, ATP luminescence, 48 h | Potency, µM (doses to about 46.1 µM), most hits filed as cytotoxic | hit rate 2% among 360,000 | AID 686971
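After a 2 h attachment period, IDH1KD HT-1080 cells took pin-transferred compound for 48 h at 37 °C; ATP-based luminescence after 10 min room-temperature reagent incubation reported viability.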
IL1B secr inh: blocks inflammasome-driven IL-1 beta release. activity change, % at 57.5 µM. hit rate 4.7% among 360,000. THP-1 LPS/ATP IL-1B secretion, AlphaLISA, 16 h; hits give low values; in the data active = activity change below about -50%; inconclusive = mostly about -30% to -49%
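THP-1 cells pretreated 1 hr with compounds (up to 57.5 uM final), then stimulated with LPS (250 ng/mL final) plus ATP (1.25 mM final); secreted IL-1B measured by AlphaLISA after 16 hr, decreased signal indicating inhibition.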
TDP1 cell CPT: growth inhibition of DT40 Tdp1-/-;hTDP1 cells with camptothecin (screen for TDP1 inhibitors); chicken DT40 Tdp1-/-;hTDP1 cells + 20 nM CPT, ATP luminescence, 48 h; Potency, µM (top dose mostly 46.2 µM), actives largely listed as inhibitors; hit rate 12% among 420,000; also: nearly all actives have a fitted effect of over 55% in size
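Chicken DT40 Tdp1-/- cells complemented with human TDP1, 400 cells/well, exposed to compounds plus 20 nM camptothecin for at least 48 h at 37 C; viability read as ATP content by CellTiter-Glo luminescence.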
Of the large screens only hits and unclear results are named; the others gave an inactive call. Unless noted, calls follow the shape of the dose curve; as a rule, active = well fitted curve in the direction sought with a large enough effect; inconclusive = small, poorly fitted or top-dose-only effect, or another doubt; inactive = no such curve, though single readings can be large; an effect the other way counts as inactive or inconclusive.

COc1ccc(NC(=O)c2ccco2)cc1NC(=O)COc1cc(C)cc(C)c1	TDP1 cell noCPT 5.8µM, TDP1 cell CPT 8.2µM (no result: uPA generation, HT1080-NT tox, HT1080 IDH1KD tx, IL1B secr inh)
Cc1ccc(CNC(=O)c2ccc(Nc3nc4ccccc4n4nnnc34)cc2)cc1	TDP1 cell noCPT 14.6µM, TDP1 cell CPT inconclusive (no result: uPA generation, HT1080-NT tox, HT1080 IDH1KD tx, IL1B secr inh)
O=C(Cc1ccccc1)c1ccccn1	TDP1 cell noCPT inconclusive, TDP1 cell CPT inconclusive
CCCCC[C@@H](/C=C/C1C(=O)C=C[C@H]1C/C=C\CCCC(=O)O)OC(C)=O (stereo not given in full)	uPA generation inconclusive, TDP1 cell noCPT 23µM, IL1B secr inh -77, TDP1 cell CPT 21µM
CC(C)N1CCN(Cc2c[nH]c3ccccc23)CC1CCO (stereo not given)	TDP1 cell CPT inconclusive
O=c1[nH]c2ccccc2n1C1CCN(C(c2nnnn2C2CCCC2)C2CC2)CC1 (stereo not given)	TDP1 cell noCPT inconclusive, TDP1 cell CPT inconclusive (no result: uPA generation)
CCCCCCCCCC(=O)O[C@H]1CC[C@H]2[C@@H]3CCC4=CC(=O)CC[C@]4(C)[C@H]3CC[C@]12C	none (no result: uPA generation, HT1080-NT tox, HT1080 IDH1KD tx, IL1B secr inh)
Cc1cc(C)cc(C(=O)OC2C[C@H]3CC[C@@H](C2)N3C)c1 (stereo not given in full)	TDP1 cell noCPT 19µM, TDP1 cell CPT 24µM (no result: uPA generation, HT1080-NT tox, HT1080 IDH1KD tx, IL1B secr inh)
O=C1NC(=O)C(Nc2ccc(Cl)c(Cl)c2)C(=O)N1	none
O=C(c1ccc2c(c1)N(Cc1ccccc1)CCS2)N1CCC2(CC1)OCCO2	none
COc1cc(C(=O)OC2C[C@H]3CC[C@@H](C2)N3C)ccc1O (stereo not given in full)	none
CC(CC(C#N)(c1ccccc1)c1ccccc1)N1CCOCC1 (stereo not given)	TDP1 cell noCPT inconclusive, IL1B secr inh inconclusive, TDP1 cell CPT 23µM
CN1C(=O)NC(=O)/C(=C\C=C\c2ccccc2[N+](=O)[O-])C1=O	HT1080-NT tox inconclusive, TDP1 cell noCPT 5.8µM, HT1080 IDH1KD tx 12µM, IL1B secr inh -98, TDP1 cell CPT inconclusive
Cc1ccccc1N1CCN(S(=O)(=O)c2nnc(NC(=O)c3ccc(Cl)cc3)s2)CC1	TDP1 cell noCPT inconclusive (no result: uPA generation, HT1080-NT tox, HT1080 IDH1KD tx, IL1B secr inh)
CC(=O)O[C@H]1[C@H]2O[C@]23[C@@H]2CC[C@]4(O)C[C@@H](O)CC[C@]4(C)C2CC[C@]3(C)[C@H]1c1ccc(=O)oc1 (stereo not given in full)	HT1080-NT tox 0.82µM, TDP1 cell noCPT 3.7µM, HT1080 IDH1KD tx 0.015µM, IL1B secr inh inconclusive, TDP1 cell CPT 6.5µM
Cc1nc2c(C(=O)N3CCC4(CC3)OCCO4)cnn2c(C)c1Cc1cccc(Cl)c1	TDP1 cell noCPT inconclusive, TDP1 cell CPT inconclusive
Cc1ccc(-n2c(O)c(C=Nc3ccc(Br)cn3)c(=O)[nH]c2=O)cc1	HT1080-NT tox inconclusive
COc1ccc(-n2nnnc2C(c2cc3ccccc3o2)N2CCC(n3c(=O)[nH]c4ccccc43)CC2)cc1 (stereo not given)	HT1080-NT tox inconclusive, TDP1 cell noCPT 23µM, HT1080 IDH1KD tx inconclusive, TDP1 cell CPT inconclusive (no result: uPA generation)
COc1cc(/C=C/c2ccc3cccc(OC)c3n2)c(OC(C)=O)c([N+](=O)[O-])c1	HT1080-NT tox inconclusive, TDP1 cell noCPT 15µM, HT1080 IDH1KD tx inconclusive, IL1B secr inh inconclusive, TDP1 cell CPT 12µM (no result: uPA generation)
CCN1CCN(C(=O)COc2ccc3oc4c(c3c2)CCCC4)CC1	TDP1 cell noCPT 20.6µM, TDP1 cell CPT inconclusive
O=C(c1ccncc1)N1CCC2(CC1)CN(Cc1ccccc1)C2	none (no result: uPA generation, HT1080-NT tox, HT1080 IDH1KD tx, IL1B secr inh)
C[C@]12CC[C@H](O)C[C@H]1CC[C@@H]1[C@@H]2CC[C@]2(C)[C@@H](c3ccc(=O)oc3)C[C@H]3O[C@]132	TDP1 cell noCPT 15µM, TDP1 cell CPT inconclusive (no result: uPA generation, HT1080-NT tox, HT1080 IDH1KD tx, IL1B secr inh)
CCOP(=S)(OCC)N1CC1	none
Cc1ccc(C2N(c3cc(C)on3)C(=O)C3CCCN32)cc1 (stereo not given)	none
N#CC1=C(N)C(C#N)(C#N)C(c2ccncc2)C2CN(C(=O)OCc3ccccc3)CC=C12 (stereo not given)	HT1080-NT tox inconclusive, TDP1 cell noCPT 16µM, HT1080 IDH1KD tx 21µM, IL1B secr inh inconclusive, TDP1 cell CPT 21µM
COC(=O)C1=C(c2ccc(C(C)=O)cc2)C[C@@H]2CC[C@H]1N2C(=O)N1CCCCC1	TDP1 cell noCPT 16.4µM, TDP1 cell CPT 20.6µM
